Results as given in PubChem BioAssay AID1159580 (chemical genetic matrix, 2015).
About 2,000 (36%) of roughly 5,500 compounds were called active. Not shown: some 18% with an inconclusive outcome. Cut-off read from the data, not from the text of the source: active = normalized growth mostly below about 0.91 (no sharp cut-off); inconclusive = no clear call, values can overlap the other calls; inactive = mostly above about 0.92. This is one part of the list.

Experiment: chemical genetic growth profiling, strain panel (AID 1159580);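 note: tested at 20 µM; growth read once vehicle control cultures reached saturation at 30 °C; 1 = growth at the plate median or of vehicle wells; lower values mean less growth of the strain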
Conditions: S. cerevisiae deletion strains, growth OD

Measured: normalized growth

COc1cccc(OC)c1OCCNCC1CSc2ccccc2O1 (configuration not stated)
inactive: locus YAL040C, strain CLN3, stronger effect = lower value 1.01 | locus YDR363W, strain ESC2, stronger effect = lower value 0.936 | locus YER002W, strain NOP16, stronger effect = lower value 1.01 | locus YJR075W, strain HOC1, stronger effect = lower value 0.985 | locus YMR263W, strain SAP30, stronger effect = lower value 0.995 | locus YMR307W, strain GAS1, stronger effect = lower value 1.01 | locus YNL175C, strain NOP13, stronger effect = lower value 0.986 | locus YNL197C, strain WHI3, stronger effect = lower value 1.02 | locus YNL224C, strain SQS1, stronger effect = lower value 1 | locus YOR083W, strain WHI5 (second series), stronger effect = lower value 0.966 | locus YPL241C, strain CIN2, stronger effect = lower value 1

ONC(=Nc1ccccc1Cl)c1ccccc1Cl
inactive: locus YAR019C, strain CDC15, stronger effect = lower value 0.999 | locus YBL105C, strain PKC1, stronger effect = lower value 0.987 | locus YBR135W, strain CKS1, stronger effect = lower value 0.992 | locus YBR136W, strain MEC1, stronger effect = lower value 0.986 | locus YBR160W, strain CDC28, stronger effect = lower value 0.993 | locus YDL017W, strain CDC7, stronger effect = lower value 0.988 | locus YDL028C, strain MPS1, stronger effect = lower value 0.985 | locus YDL101C, strain DUN1, stronger effect = lower value 0.993 | locus YDL108W, strain KIN28, stronger effect = lower value 0.979 | locus YDL132W, strain cdc53, stronger effect = lower value 0.997 | locus YDL214C, strain PRR2, stronger effect = lower value 0.824 | locus YDR052C, strain DBF4, stronger effect = lower value 0.983 | locus YDR054C, strain cdc34, stronger effect = lower value 0.992 | locus YDR226W, strain ADK1, stronger effect = lower value 0.987 | locus YDR477W, strain SNF1, stronger effect = lower value 0.859 | locus YER123W, strain YCK3, stronger effect = lower value 0.688 | locus YER133W, strain GLC7, stronger effect = lower value 0.833 | locus YFL009W, strain cdc4, stronger effect = lower value 0.999 | locus YFL029C, strain CAK1, stronger effect = lower value 0.996 | locus YFR003C, strain YPI1, stronger effect = lower value 0.989 | locus YFR028C, strain CDC14, stronger effect = lower value 0.997 | locus YGR040W, strain KSS1, stronger effect = lower value 0.81 | locus YGR052W, strain FMP48, stronger effect = lower value 0.786 | locus YGR092W, strain DBF2, stronger effect = lower value 0.839 | locus YHR079C, strain IRE1, stronger effect = lower value 0.889 | locus YHR082C, strain KSP1, stronger effect = lower value 0.829 | locus YHR205W, strain SCH9, stronger effect = lower value 0.875 | locus YIL147C, strain SLN1, stronger effect = lower value 0.983 | locus YJL095W, strain BCK1, stronger effect = lower value 0.697 | locus YJL128C, strain PBS2, stronger effect = lower value 0.95 | locus YJL157C, strain FAR1, stronger effect = lower value 0.785 | locus YJR016C, strain ILV3, stronger effect = lower value 0.986 | locus YJR066W, strain TOR1 (second series), stronger effect = lower value 0.729 | locus YJR066W, strain TOR1, stronger effect = lower value 0.769 | locus YKL048C, strain ELM1, stronger effect = lower value 0.922 | locus YKL067W, strain YNK1, stronger effect = lower value 0.817 | locus YKL101W, strain HSL1, stronger effect = lower value 0.854 | locus YKL193C, strain SDS22, stronger effect = lower value 1 | locus YKL203C, strain TOR2, stronger effect = lower value 0.891 | locus YLR133W, strain CKI1, stronger effect = lower value 0.841 | locus YLR403W, strain SFP1, stronger effect = lower value 0.832 | locus YML070W, strain DAK1, stronger effect = lower value 0.786 | locus YMR001C, strain CDC5, stronger effect = lower value 0.996 | locus YMR205C, strain PFK2 (second series), stronger effect = lower value 0.83 | locus YMR277W, strain FCP1, stronger effect = lower value 1 | locus YNL006W, strain LST8, stronger effect = lower value 0.997 | locus YNL020C, strain ARK1, stronger effect = lower value 0.809 | locus YNL161W, strain CBK1, stronger effect = lower value 0.994 | locus YNL183C, strain NPR1, stronger effect = lower value 0.86 | locus YNL207W, strain RIO2, stronger effect = lower value 0.99 | locus YNL222W, strain SSU72, stronger effect = lower value 0.993 | locus YNL307C, strain MCK1 (second series), stronger effect = lower value 0.811 | locus YOL078W, strain AVO1, stronger effect = lower value 0.993 | locus YOL136C, strain PFK27, stronger effect = lower value 0.806 | locus YOR061W, strain CKA2, stronger effect = lower value 0.69 | locus YOR119C, strain RIO1, stronger effect = lower value 0.886 | locus YOR231W, strain MKK1, stronger effect = lower value 0.836 | locus YOR329C, strain SCD5, stronger effect = lower value 0.998 | locus YPL031C, strain PHO85, stronger effect = lower value 0.824 | locus YPL153C, strain RAD53, stronger effect = lower value 0.777 | locus YPL204W, strain HRR25, stronger effect = lower value 0.859 | locus YPL209C, strain IPL1, stronger effect = lower value 0.992 | locus YPL256C, strain CLN2, stronger effect = lower value 0.904 | locus YPR025C, strain CCL1, stronger effect = lower value 0.993 | locus YPR106W, strain ISR1, stronger effect = lower value 0.99 | locus YPR111W, strain DBF20, stronger effect = lower value 0.994 | strain NNK1, stronger effect = lower value 0.992 | strain TSCII, stronger effect = lower value 0.991
active: locus YFR019W, strain FAB1, stronger effect = lower value 0.714 | locus YHR030C, strain SLT2, stronger effect = lower value 0.731 | locus YLR113W, strain HOG1, stronger effect = lower value 0.839
